# According to PubChem BioAssay (NCI):
# About 83,000 compounds went through this panel and 20% of them were active in at least one assay; those are over-represented in the sample as a whole.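 Assay: single dose, 48 h. Readout: percent growth (0 = no net growth; negative = cell death). Active: <10.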 Values without a mark were called inactive. Calls of active or inactive are those of the source.
# Key:
# Assay in all cases: NCI-60 one-dose screen, 48 h (100 = growth as untreated, 0 = no growth, -100 = all killed)
# Conditions in all cases: 10 µM unless noted
# DU-145 prostate = tested on: DU-145 prostate
# K-562 leukemia = tested on: K-562 leukemia
# MALME-3M melanoma = tested on: MALME-3M melanoma
# MDA-MB-231 breast = tested on: MDA-MB-231 breast
# RXF 393 renal = tested on: RXF 393 renal
# SF-268 CNS = tested on: SF-268 CNS
# SF-295 CNS = tested on: SF-295 CNS
# SF-539 CNS = tested on: SF-539 CNS
# UACC-257 melanoma = tested on: UACC-257 melanoma
# M14 melanoma = tested on: M14 melanoma
# HCT-15 colon = tested on: HCT-15 colon
# HT29 colon = tested on: HT29 colon
# SNB-75 CNS = tested on: SNB-75 CNS
# SNB-19 CNS = tested on: SNB-19 CNS
# U251 CNS = tested on: U251 CNS
# PC-3 prostate = tested on: PC-3 prostate
# SK-MEL-5 melanoma = tested on: SK-MEL-5 melanoma
# UACC-62 melanoma = tested on: UACC-62 melanoma
# LOX IMVI melanoma = tested on: LOX IMVI melanoma
# SK-MEL-28 melanoma = tested on: SK-MEL-28 melanoma
SMILES,growth (DU-145 prostate),growth (K-562 leukemia),growth (MALME-3M melanoma),growth (MDA-MB-231 breast),growth (RXF 393 renal),growth (SF-268 CNS),growth (SF-295 CNS),growth (SF-539 CNS),growth (UACC-257 melanoma),growth (M14 melanoma),growth (HCT-15 colon),growth (HT29 colon),growth (SNB-75 CNS),growth (SNB-19 CNS),growth (U251 CNS),growth (PC-3 prostate),growth (SK-MEL-5 melanoma),growth (UACC-62 melanoma),growth (LOX IMVI melanoma),growth (SK-MEL-28 melanoma)
Cn1c(O)c(C(/C=C/c2ccccc2)=Nc2ccccc2N)c(=O)n(C)c1=O,117%,55.9%,118%,91.4%,109%,114%,105%,107%,106%,104%,91.5%,72.1%,90.7%,101%,101%,77.7%,75.4%,76.1%,90.3%,120%
CCOC(=O)c1c(C)nc2ccccc2c1/C=C/c1ccc(OC)cc1,93.1%,42%,87%,74.6%,91.3%,78%,58.8%,85.3%,74%,70.5%,66%,73.5%,76.2%,75.9%,79.8%,60.2%,2.63% (active),45.7%,68.5%,96.2%
COc1ccc(Cl)cc1Nc1nc(C(F)(F)F)ccc1C(=O)N/N=C/c1ccccc1Cl,14.6%,2.37% (active),11%,-7.46% (active),0.498% (active),13.6%,-12.1% (active),-7.07% (active),2.7% (active),15.2%,0.947% (active),9.32% (active),50%,9.47% (active),-25.8% (active),5.53% (active),3.59% (active),8.19% (active),-13.6% (active),32.5%
Cn1ccnc1C(=O)/C=C/c1ccc(C(=O)Nc2ccc(F)cc2)cc1,19.9%,4.37% (active),66.4%,18.7%,5.96% (active),14.4%,6.55% (active),-40.1% (active),62.2%,17.6%,0.589% (active),9.78% (active),33%,24.4%,1.92% (active),22.2%,8.1% (active),35.6%,-59.7% (active),60.9%
Cc1ccc(O)c(NC(=O)c2ccc(CNc3ccnc(C(F)(F)F)c3)cc2)c1,107%,24.2%,59.9%,48.9%,92%,79.9%,17.2%,35.1%,71.3%,49.2%,49.9%,66.4%,72.5%,87.1%,82.1%,78.8%,36.5%,13.9%,40.6%,109%
Cc1ccc(/C=C2\CN(C(=O)C(Cl)Cl)C/C(=C\c3ccc(C)cc3)C2=O)cc1,-82.7% (active),-0.0477% (active),-56.5% (active),-3.27% (active),-88.1% (active),-20.4% (active),-7.46% (active),-86.4% (active),-33.1% (active),-65.6% (active),-39.2% (active),-5.72% (active),-30.2% (active),-53.7% (active),-94.9% (active),-49.3% (active),-81.8% (active),-67.2% (active),-92.2% (active),-56.1% (active)
CC[C@H](Nc1nc(N)nc(C)c1C#N)c1nc2cccc(NCCCCCC(=O)NO)c2c(=O)n1-c1ccccc1,69.5%,77.1%,52.6%,61.8%,-6.92% (active),55.7%,22.9%,45.9%,54.4%,71.3%,78.7%,79.2%,5.55% (active),71%,61.3%,45.1%,49.7%,15.7%,66.5%,45.8%
O=C1N[C@@H]2[C@@H](O)[C@@H](O)[C@H](O)C[C@H]2c2cc3c(c(O)c21)OCCO3,-2.39% (active),1.56% (active),-23.8% (active),-24.1% (active),-24.2% (active),-0.713% (active),-14.9% (active),-24.1% (active),-22.2% (active),-45.7% (active),-11.9% (active),-14.5% (active),-4.29% (active),-10.4% (active),-14.9% (active),-9.66% (active),-52.1% (active),-13.3% (active),-41.1% (active),-16.4% (active)
C/C(=N\Nc1nc(C)cs1)c1cc2ccccc2o1,107%,78.4%,93.8%,79.9%,120%,97.9%,94.7%,94.8%,102%,95.4%,98.8%,103%,119%,96.4%,94%,70.2%,92%,85.5%,85.8%,110%
CCSC1=CC(=O)c2ccccc2C1=O,95.1%,2.73% (active),14%,3.95% (active),42.8%,76.5%,97.2%,106%,83.1%,84.1%,73%,105%,52.8%,87.6%,79.1%,73%,50.8%,59.1%,47.7%,36.7%
c1ccc(CNc2ccc3nc(CCC4CCCCC4)[nH]c3c2)cc1,80.1%,14.6%,58.3%,77.7%,66.5%,79.8%,81%,82.1%,74.2%,76.2%,26.8%,13.8%,84.9%,80.4%,63.6%,62.5%,43.2%,59.6%,79.4%,80%
O=C1OCC2=C1C(c1cccc(C(F)(F)F)c1)c1cc3c(cc1N2CCO)OCO3 (stereo not given),10.7%,9.02% (active),63.9%,44%,1.92% (active),47.6%,-2.78% (active),-3.02% (active),74.2%,2.33% (active),25.2%,6.68% (active),19%,30.1%,21%,25.9%,20%,48.4%,40.6%,57.3%
C[C@@H]1CC[C@@]2(OC1)O[C@H]1C[C@H]3[C@@H]4CC=C5C[C@@H](O[C@@H]6O[C@H](CO)[C@@H](O[C@@H]7O[C@@H](CO)[C@H](O)[C@H]7O)[C@H](O)[C@H]6O[C@@H]6O[C@@H](C)[C@H](O)[C@@H](O)[C@H]6O)CC[C@]5(C)[C@H]4CC[C@]3(C)[C@H]1[C@@H]2C,-95.2% (active),-1.01% (active),-91.6% (active),-95.3% (active),-95% (active),-54.8% (active),-91.7% (active),-99.2% (active),-94% (active),-92.6% (active),-84.8% (active),-61.2% (active),-94.3% (active),-81.7% (active),-97.7% (active),-90.2% (active),-89.7% (active),-98% (active),-96.7% (active),-96.9% (active)
N#C/C(=C\c1ccc(Cl)cc1Cl)C(=O)Nc1ncc(Cc2ccc(Cl)c(Cl)c2)s1,99.3%,25.5%,93%,97.1%,113%,84%,89.9%,85.6%,93.2%,53.8%,37.7%,66.3%,97.9%,97.7%,90.9%,79.3%,97.8%,35.2%,34.4%,99.6%
C(/C=C/c1ccccc1)=Nc1ccc(CCc2ccc(N=C/C=C/c3ccccc3)cc2)cc1,25.6%,78.3%,115%,92%,83.8%,104%,73.3%,108%,97.9%,89.9%,15.9%,36.4%,116%,88.1%,75%,71.7%,96.6%,73.6%,73.1%,109%
